In this assay the test system is U-2932. As to the kind of experiment: growth inhibition by drug alone (1 - RLU/untreated control) (fraction); higher = stronger inhibition. The settings on record: 177Lu-lilotomab satetraxetan 0 ug/ml. Here is the method: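 U-2932 ABC-DLBCL cells were pretreated or not for 18 h with 1 ug/ml 177Lu-lilotomab satetraxetan (600 MBq/mg), washed and seeded (3000 cells/well) on 384-well plates pre-printed with the Selleck Cambridge Cancer Compound library. Viability was read by RealTime-Glo luminescence on days 3-6 after seeding. Effect = 1 - RLU/mean RLU of the 48 untreated no-drug control wells per plate; Bliss score = (M-E)/(1-Fa), with E the expected Bliss-additive effect.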

Counter-ions that a name gives are not always drawn.

For the molecule `Clc1ccc(Nc2nnc(Cc3ccncc3)c3ccccc23)cc1` [Vatalanib dihydrochloride (PTK787)], the “growth inhibition by drug alone” value runs as follows: (10 nM, time (day): 3) 0.0493; (10 nM, time (day): 4) 0.0329; (10 nM, time (day): 5) -0.0325; (10 nM, time (day): 6) -0.0722; (1000 nM, time (day): 3) 0.00749; (1000 nM, time (day): 4) 0.0478. For the same molecule, the “growth inhibition by drug alone” value (1000 nM, time (day): 5) was -0.0105 and the “growth inhibition by drug alone” value (1000 nM, time (day): 6) was -0.12.
Take `COc1cc(Nc2ncc(F)c(Nc3ccc4c(n3)NC(=O)C(C)(C)O4)n2)cc(OC)c1OC` [R406(free base)]: the “growth inhibition by drug alone” value is 0.0274 (10 nM, time (day): 3); -0.00454 (10 nM, time (day): 4); -0.0695 (10 nM, time (day): 5); -0.162 (10 nM, time (day): 6); 0.0655 (1000 nM, time (day): 3); 0.0291 (1000 nM, time (day): 4). The “growth inhibition by drug alone” value (1000 nM, time (day): 5) is -0.0439 and the “growth inhibition by drug alone” value (1000 nM, time (day): 6) came to 0.00754.
In the case of `COc1cc2ncnc(Nc3cccc(Br)c3)c2cc1OC`, the “growth inhibition by drug alone” value is 0.0352 (10 nM, time (day): 3); 0.0294 (10 nM, time (day): 4); -0.0462 (10 nM, time (day): 5); -0.213 (10 nM, time (day): 6); -0.0358 (1000 nM, time (day): 3); -0.00581 (1000 nM, time (day): 4). For the same molecule, the “growth inhibition by drug alone” value was -0.044 (1000 nM, time (day): 5) and -0.226 (1000 nM, time (day): 6).
Consider `FC(F)c1nc2ccccc2n1-c1nc(N2CCOCC2)nc(N2CCOCC2)n1`, for which the “growth inhibition by drug alone” value by setting is: (10 nM, time (day): 3) 0.143; (10 nM, time (day): 4) 0.0834; (10 nM, time (day): 5) 0.0466; (10 nM, time (day): 6) 0.0263; (1000 nM, time (day): 3) 0.437; (1000 nM, time (day): 4) 0.399. Besides, the “growth inhibition by drug alone” value runs as follows: (1000 nM, time (day): 5) 0.349; (1000 nM, time (day): 6) 0.367.
With `Cc1nc(-c2ccc(OCC(C)C)c(C#N)c2)sc1C(=O)O` [Febuxostat (Uloric)], the “growth inhibition by drug alone” value is 0.06 (10 nM, time (day): 3); 0.0554 (10 nM, time (day): 4); 0.0252 (10 nM, time (day): 5); -0.0354 (10 nM, time (day): 6); 0.00138 (1000 nM, time (day): 3); 0.0444 (1000 nM, time (day): 4). For the same molecule, the “growth inhibition by drug alone” value (1000 nM, time (day): 5) was -0.00425 and the “growth inhibition by drug alone” value (1000 nM, time (day): 6) is -0.214.

For the origin of these results see the supplement of paper PMC6897291.
